The target in experiment [1] is POU1 (OCT1 POU domain) (human, UniProt P14859 260-458). As to the kind of experiment: EMSA-SELEX-seq; no BOB1; 20 mM Tris-HCl pH 7.6, 140 mM NaCl, 10% glycerol, 0.5 mM EDTA, 0.05% Triton X-100, 0.1 mg/mL BSA, 0.1 mg/mL poly(dI-dC), 5 mM DTT, room temperature, 20 min; high values mean tight binding. Particulars: protein: recombinant; dsDNA, one strand shown. In short, it runs like this:
(§1)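 Binding preference is reported as the percentage of sequenced 8-mers that match a motif pattern. Tagged POU-domain proteins were made in E. coli BL21, purified under denaturing conditions and renatured. A 30 ng portion was combined with 300 ng of a PCR-amplified double-stranded random 35-nt library, with or without 28 ng coactivator protein, in 20 μL Tris–HCl pH 7.6 binding buffer for 20 min at RT. Complex bands were excised from native 6% PAGE, eluted and PCR-amplified over four rounds before Illumina sequencing.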
On the technique in general: In EMSA bound probe runs differently from free probe, usually more slowly.

Experiment [2] concerns the target T1, POU2 (OCT2 POU domain) (human, UniProt P09086 175-386).
T1 sequence: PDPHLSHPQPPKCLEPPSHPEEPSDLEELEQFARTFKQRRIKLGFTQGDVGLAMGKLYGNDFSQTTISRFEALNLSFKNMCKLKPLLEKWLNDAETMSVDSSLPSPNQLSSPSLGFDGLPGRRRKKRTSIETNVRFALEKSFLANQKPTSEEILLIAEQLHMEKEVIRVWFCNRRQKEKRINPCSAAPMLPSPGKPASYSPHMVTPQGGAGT
The experiment is described as above. Particulars: protein: recombinant; dsDNA, one strand shown. In short, it runs like this:
as §1

For experiment [3], the target named is POU1 (OCT1 POU domain);BOB1 (OBF1, OCA-B) (human;human, UniProt P14859;Q16633 260-458;1-256, |). In words: EMSA-SELEX-seq; with BOB1 (ternary complex band); 20 mM Tris-HCl pH 7.6, 140 mM NaCl, 10% glycerol, 0.5 mM EDTA, 0.05% Triton X-100, 0.1 mg/mL BSA, 0.1 mg/mL poly(dI-dC), 5 mM DTT, room temperature, 20 min; high values mean tight binding. Particulars: protein: recombinant;recombinant; copies: 1;1; dsDNA, one strand shown. In short, it runs like this: as §1

Experiment [4] deals with T2, POU2 (OCT2 POU domain);BOB1 (OBF1, OCA-B) (human;human, UniProt P09086;Q16633 175-386;1-256, |).
T2 sequence 1: T1 sequence
T2 sequence 2: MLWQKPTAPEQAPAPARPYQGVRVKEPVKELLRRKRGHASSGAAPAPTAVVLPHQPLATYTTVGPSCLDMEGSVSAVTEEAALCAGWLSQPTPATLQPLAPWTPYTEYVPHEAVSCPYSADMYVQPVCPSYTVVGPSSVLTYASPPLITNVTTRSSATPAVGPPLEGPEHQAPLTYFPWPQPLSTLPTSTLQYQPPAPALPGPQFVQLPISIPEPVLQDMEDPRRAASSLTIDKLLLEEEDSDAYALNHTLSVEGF
The experiment is described as above. To be noted: protein: recombinant;recombinant; copies: 1;1; dsDNA, one strand shown. The gist of the method:
as §1

The results in this text go back to PMC10812921, “Transcriptional Coactivator BOB1 (OBF1, OCA-B) Modulates the Specificity of DNA Recognition by the POU-Domain Factors OCT1 and OCT2 in a Monomeric Configuration”.

POU1 (OCT1 POU domain), sequence (P14859 260-458): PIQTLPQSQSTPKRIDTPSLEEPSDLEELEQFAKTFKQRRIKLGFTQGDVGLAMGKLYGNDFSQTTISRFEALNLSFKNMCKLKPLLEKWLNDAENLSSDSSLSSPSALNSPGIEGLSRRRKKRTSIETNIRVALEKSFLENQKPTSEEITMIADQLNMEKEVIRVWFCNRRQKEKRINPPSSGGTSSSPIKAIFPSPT

As to ACGTGAAT, the binding signal in experiment [1] was 0.0732 % of ANNNNAAN 8-mers; in experiment [2] it was 0.107 % of ANNNNAAN 8-mers; in experiment [3] it was 0.0558 % of ANNNNAAN 8-mers; in experiment [4], 0.0784 % of ANNNNAAN 8-mers.

ATTCAAAG: the binding signal was 0.281 % of ANNNNAAN 8-mers in experiment [1], 0.201 % of ANNNNAAN 8-mers in experiment [2], 0.314 % of ANNNNAAN 8-mers in experiment [3] and 0.242 % of ANNNNAAN 8-mers in experiment [4].

For AATTCAAT, the binding signal was 0.121 % of ANNNNAAN 8-mers in experiment [1], 0.125 % of ANNNNAAN 8-mers in experiment [2], 0.0948 % of ANNNNAAN 8-mers in experiment [3] and 0.125 % of ANNNNAAN 8-mers in experiment [4].

In the case of ATGCCAAT, the binding signal in experiment [1] is 0.0648 % of ANNNNAAN 8-mers; in experiment [2] it was 0.0857 % of ANNNNAAN 8-mers; in experiment [3], 0.0609 % of ANNNNAAN 8-mers; in experiment [4], 0.0627 % of ANNNNAAN 8-mers.

Regarding AGTTGAAC, the binding signal in experiment [1] was 0.0259 % of ANNNNAAN 8-mers; in experiment [2], 0.0253 % of ANNNNAAN 8-mers; in experiment [3] it was 0.0258 % of ANNNNAAN 8-mers; in experiment [4], 0.0338 % of ANNNNAAN 8-mers.

On to ACTGTAAA, for which the binding signal in experiment [1] is 0.0404 % of ANNNNAAN 8-mers; in experiment [2] it was 0.042 % of ANNNNAAN 8-mers; in experiment [3], 0.0406 % of ANNNNAAN 8-mers; in experiment [4] it was 0.0388 % of ANNNNAAN 8-mers.

Consider AATCGAAG, for which the binding signal in experiment [1] is 0.0408 % of ANNNNAAN 8-mers; in experiment [2] it was 0.0547 % of ANNNNAAN 8-mers; in experiment [3] it was 0.0531 % of ANNNNAAN 8-mers; in experiment [4] it was 0.0495 % of ANNNNAAN 8-mers.

Turning to ATCAGAAG, the binding signal in experiment [1] is 0.0271 % of ANNNNAAN 8-mers; in experiment [2] it was 0.0363 % of ANNNNAAN 8-mers; in experiment [3], 0.0359 % of ANNNNAAN 8-mers; in experiment [4], 0.033 % of ANNNNAAN 8-mers.

As to AAATCAAG, the binding signal in experiment [1] is 0.098 % of ANNNNAAN 8-mers; in experiment [2], 0.0926 % of ANNNNAAN 8-mers; in experiment [3], 0.132 % of ANNNNAAN 8-mers; in experiment [4] it was 0.128 % of ANNNNAAN 8-mers.

Consider AATATAAC, for which the binding signal in experiment [1] was 0.05 % of ANNNNAAN 8-mers; in experiment [2], 0.0817 % of ANNNNAAN 8-mers; in experiment [3], 0.0589 % of ANNNNAAN 8-mers; in experiment [4], 0.0578 % of ANNNNAAN 8-mers.

Regarding ACTGGAAG, the binding signal in experiment [1] is 0.021 % of ANNNNAAN 8-mers; in experiment [2], 0.027 % of ANNNNAAN 8-mers; in experiment [3], 0.0211 % of ANNNNAAN 8-mers; in experiment [4], 0.0314 % of ANNNNAAN 8-mers.

Consider AGCCCAAA, for which the binding signal in experiment [1] is 0.0164 % of ANNNNAAN 8-mers; in experiment [2], 0.0207 % of ANNNNAAN 8-mers; in experiment [3], 0.0156 % of ANNNNAAN 8-mers; in experiment [4], 0.0157 % of ANNNNAAN 8-mers.

For AACCAAAC, the binding signal in experiment [1] was 0.0248 % of ANNNNAAN 8-mers; in experiment [2], 0.0236 % of ANNNNAAN 8-mers; in experiment [3] it was 0.0437 % of ANNNNAAN 8-mers; in experiment [4], 0.0239 % of ANNNNAAN 8-mers.

For ACAGTAAC, the binding signal in experiment [1] is 0.0149 % of ANNNNAAN 8-mers; in experiment [2], 0.0242 % of ANNNNAAN 8-mers; in experiment [3] it was 0.0148 % of ANNNNAAN 8-mers; in experiment [4], 0.0149 % of ANNNNAAN 8-mers.

As to ATATTAAA, the binding signal is 0.297 % of ANNNNAAN 8-mers in experiment [1], 0.365 % of ANNNNAAN 8-mers in experiment [2], 0.131 % of ANNNNAAN 8-mers in experiment [3] and 0.14 % of ANNNNAAN 8-mers in experiment [4].

For AGATAAAG, the binding signal is 0.0439 % of ANNNNAAN 8-mers in experiment [1], 0.0495 % of ANNNNAAN 8-mers in experiment [2], 0.0359 % of ANNNNAAN 8-mers in experiment [3] and 0.0281 % of ANNNNAAN 8-mers in experiment [4].

As for AAGGGAAC, the binding signal was 0.0389 % of ANNNNAAN 8-mers in experiment [1], 0.0506 % of ANNNNAAN 8-mers in experiment [2], 0.0363 % of ANNNNAAN 8-mers in experiment [3] and 0.0305 % of ANNNNAAN 8-mers in experiment [4].

On to AGCCCAAC, for which the binding signal was 0.0105 % of ANNNNAAN 8-mers in experiment [3] and 0.0124 % of ANNNNAAN 8-mers in experiment [4].

In the case of ACCACAAG, the binding signal in experiment [1] is 0.0114 % of ANNNNAAN 8-mers; in experiment [2], 0.0178 % of ANNNNAAN 8-mers; in experiment [3], 0.0113 % of ANNNNAAN 8-mers.

For ACAGCAAC, the binding signal in experiment [1] is 0.0153 % of ANNNNAAN 8-mers; in experiment [2], 0.0155 % of ANNNNAAN 8-mers; in experiment [3], 0.014 % of ANNNNAAN 8-mers.

As to AAAGCAAA, the binding signal was 0.106 % of ANNNNAAN 8-mers in experiment [1], 0.0754 % of ANNNNAAN 8-mers in experiment [2], 0.179 % of ANNNNAAN 8-mers in experiment [3] and 0.0908 % of ANNNNAAN 8-mers in experiment [4].

On to ACGGGAAC, for which the binding signal is 0.0225 % of ANNNNAAN 8-mers in experiment [1], 0.027 % of ANNNNAAN 8-mers in experiment [2], 0.0215 % of ANNNNAAN 8-mers in experiment [3] and 0.0231 % of ANNNNAAN 8-mers in experiment [4].

With AGGGGAAG, the binding signal in experiment [1] is 0.0557 % of ANNNNAAN 8-mers; in experiment [2], 0.0673 % of ANNNNAAN 8-mers; in experiment [3], 0.0507 % of ANNNNAAN 8-mers; in experiment [4], 0.057 % of ANNNNAAN 8-mers.

On to AGCACAAC, for which the figures for the binding signal in experiment [1], in experiment [2] and in experiment [4] were 0.0114 % of ANNNNAAN 8-mers, 0.0132 % of ANNNNAAN 8-mers and 0.0124 % of ANNNNAAN 8-mers, respectively.

As for ATCAAAAT, the binding signal is 0.095 % of ANNNNAAN 8-mers in experiment [1], 0.0932 % of ANNNNAAN 8-mers in experiment [2], 0.106 % of ANNNNAAN 8-mers in experiment [3] and 0.0743 % of ANNNNAAN 8-mers in experiment [4].

Regarding AACCTAAC, the binding signal in experiment [1] is 0.013 % of ANNNNAAN 8-mers; in experiment [4], 0.0132 % of ANNNNAAN 8-mers.
